From PubChem BioAssay (Tox21)
Inconclusive results are not listed. Activity calls are given as the source filed them. Unless noted, calls follow the shape of the dose curve; as a rule, active = well fitted curve in the direction sought with a large enough effect in the repeat runs; inconclusive = weak or mixed curves; inactive = no such curve, though single readings can be large; an effect the other way counts as inactive or inconclusive.

Legend:
[1] = qHTS assay to test for compound auto fluorescence at 535 nm (green) in HEK293 cells (AID 720680)
[2] = qHTS assay to test for compound auto fluorescence at 460 nm (blue) in HEK293 cell free culture (AID 720681)
Procedure, shortened: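 Compounds were added to cell-free DMEM with 10% FBS and fluorescence read directly. The blue channel used 405 nm excitation and 460 nm emission, with triamterene as the reference fluorophore.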

[3] = qHTS assay to test for compound auto fluorescence at 535 nm (green) in HEK293 cell free culture (AID 720682)
Procedure, shortened: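 Using fluorescein as calibrant, autofluorescence was quantified at 485/535 nm in cell-free DMEM containing 10% FBS after pintool addition of compound or vehicle.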

[4] = qHTS assay to test for compound auto fluorescence at 590 nm (red) in HEK293 cell free culture (AID 720683)
Procedure, shortened: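 Cell-free wells of DMEM with 10% FBS received compound, and intrinsic fluorescence was read at excitation/emission 540/590 nm. Values expressed as equivalence to Rose Bengal sodium.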

[5] = qHTS assay to test for compound auto fluorescence at 590 nm (red) in HepG2 cell free culture (AID 720684)
Procedure, shortened: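 Compound was pinned into wells holding MEM with 10% FBS and no cells, and red fluorescence was read at Ex/Em 540/590 nm. Signal is expressed as auto fluorescence equivalency relative to Rose Bengal sodium.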

[6] = qHTS assay to test for compound auto fluorescence at 460 nm (blue) in HepG2 cell free culture (AID 720685)
Procedure, shortened: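 Compound (23 nL) or DMSO pinned into cell-free MEM with 10% FBS; blue fluorescence read at 405/460 nm excitation/emission, expressed as auto-fluorescence equivalency to triamterene.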

[7] = qHTS assay to test for compound auto fluorescence at 535 nm (green) in HepG2 cell free culture (AID 720686)
[8] = qHTS assay to test for compound auto fluorescence at 460 nm (blue) in HepG2 cells (AID 720687)
Procedure, shortened: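 HepG2 cells in MEM with 10% FBS, attached overnight at 37 C, were exposed to compound or DMSO for 1 hr at 37 C, 5% CO2. Blue fluorescence was read at 405/460 nm, with triamterene as reference fluorophore.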

[9] = target: Glucocorticoid receptor (Homo sapiens) (UniProt P04150); assay: qHTS assay to identify small molecule agonists of the glucocorticoid receptor (GR) signaling pathway (AID 720691; active = well fitted activation curve with a large enough effect in the signal ratio in the repeat runs, not every such curve was filed as active; the % refers to the signal ratio)
Procedure, shortened: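 GR-bla HeLa cells carrying a GRE-driven beta-lactamase reporter, exposed to compounds for 18 h at 37 C. Reporter activation read as fluorescence after 2 h with LiveBLAzer B/G FRET substrate at room temperature.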

[10] = target: Glucocorticoid receptor (Homo sapiens) (UniProt P04150); assay: qHTS assay to identify small molecule antagonists of the glucocorticoid receptor (GR) signaling pathway (AID 720692; active = well fitted inhibition curve with a large enough effect in the signal ratio in the repeat runs, not every such curve was filed as active; the % refers to the signal ratio)
Procedure, shortened: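 GR-bla HeLa cells carrying a GRE-driven beta-lactamase reporter received compound after 4 h plating, then dexamethasone (5 nM final). After 18 h at 37C, the FRET substrate was loaded for 2 h at room temperature and fluorescence read.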

[11] = qHTS assay to identify small molecule antagonists of the glucocorticoid receptor (GR) signaling pathway - cell viability counter screen (AID 720693); also: nearly all actives have a fitted effect of over 55% in size
[12] = qHTS assay for identifying genotoxic compounds that show differential cytotoxicity against isogenic chicken DT40 cell lines with known DNA damage response pathways - wild type cell line (AID 743012); also: nearly all actives have a fitted effect of over 60% in size
Procedure, shortened: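 Wild-type DT40 cells (300/well) exposed to compounds for 40 hours at 37 C/5% CO2. Viability read by CellTiter-Glo luminescence after 30 min at room temperature.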

[13] = qHTS assay for identifying genotoxic compounds that show differential cytotoxicity against isogenic chicken DT40 cell lines with known DNA damage response pathways - Rev3 mutant cell line (AID 743014); also: nearly all actives have a fitted effect of over 55% in size
[14] = qHTS assay for identifying genotoxic compounds that show differential cytotoxicity against isogenic chicken DT40 cell lines with known DNA damage response pathways - Rad54/Ku70 mutant cell line (AID 743015); also: nearly all actives have a fitted effect of over 60% in size
[15] = qHTS assay to identify small molecule antagonists of the androgen receptor (AR) signaling pathway - cell viability counter screen (AID 743033; also: nearly all actives have a fitted effect of over 45% in size)
[16] = target: Androgen receptor (Homo sapiens) (UniProt P10275); assay: qHTS assay to identify small molecule antagonists of the androgen receptor (AR) signaling pathway (AID 743035; active = well fitted inhibition curve with a large enough effect in the signal ratio in the repeat runs, not every such curve was filed as active; the % refers to the signal ratio)
Procedure, shortened: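 HEK293 cells stably carrying UAS-beta-lactamase reporter, 2,000/well, given compounds plus R1881 agonist and incubated 16 h at 37C. LiveBLAzer B/G FRET substrate then added for 2 h at room temperature before fluorescence reading.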

[17] = target: Androgen receptor (Homo sapiens) (UniProt P10275); assay: qHTS assay to identify small molecule agonists of the androgen receptor (AR) signaling pathway (AID 743036; active = well fitted activation curve with a large enough effect in the signal ratio in the repeat runs, with a control signal flat, not every such curve was filed as active; the % refers to the signal ratio)
Procedure, shortened: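 In this Tox21 qHTS, 2,000 HEK293 AR-bla cells per well were incubated with compounds for 16 h at 37C and 5% CO2. Fluorescence intensity was recorded 2 h after adding LiveBLAzer B/G FRET substrate at room temperature.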

[18] = target: Androgen receptor (Homo sapiens) (UniProt P10275); assay: qHTS assay to identify small molecule agonists of the androgen receptor (AR) signaling pathway using the MDA cell line (AID 743040; also: nearly all actives have a fitted effect of over 20% in size)
Procedure, shortened: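 MDA-kb2 breast carcinoma cells carrying MMTV-luciferase (responsive to AR and GR), plated 5 h then treated 16 h with compounds at 37C, 0% CO2. Read-out was ONE-Glo luminescence after 30 min at room temperature.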

[19] = qHTS assay to identify small molecule antagonists of the androgen receptor (AR) signaling pathway using the MDA cell line - cell viability counter screen (AID 743041; also: nearly all actives have a fitted effect of over 45% in size)
Procedure, shortened: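 MDA-kb2 AR-luc cells (MMTV-luciferase, AR/GR responsive) treated with compounds plus R1881 agonist for 16 h at 37C. CellTiter-Fluor added at 15.5 h; fluorescence read after 30 min in the same wells.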

[20] = target: Androgen receptor (Homo sapiens) (UniProt P10275); assay: qHTS assay to identify small molecule antagonists of the androgen receptor (AR) signaling pathway using the MDA cell line (AID 743042; also: nearly all actives have a fitted effect of over 55% in size)
Procedure, shortened: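 MDA-kb2 breast carcinoma cells carrying MMTV-luciferase (AR/GR responsive) were co-treated with compounds and the agonist R1881 for 16 h at 37C. Inhibition read as ONE-Glo luminescence; CellTiter-Fluor fluorescence measured in parallel for cytotoxicity.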
% is scaled to controls: 0 for no effect and ±100 for the full control effect.

Glucocorticoid receptor (Homo sapiens), sequence (P04150 whole entry, looked up): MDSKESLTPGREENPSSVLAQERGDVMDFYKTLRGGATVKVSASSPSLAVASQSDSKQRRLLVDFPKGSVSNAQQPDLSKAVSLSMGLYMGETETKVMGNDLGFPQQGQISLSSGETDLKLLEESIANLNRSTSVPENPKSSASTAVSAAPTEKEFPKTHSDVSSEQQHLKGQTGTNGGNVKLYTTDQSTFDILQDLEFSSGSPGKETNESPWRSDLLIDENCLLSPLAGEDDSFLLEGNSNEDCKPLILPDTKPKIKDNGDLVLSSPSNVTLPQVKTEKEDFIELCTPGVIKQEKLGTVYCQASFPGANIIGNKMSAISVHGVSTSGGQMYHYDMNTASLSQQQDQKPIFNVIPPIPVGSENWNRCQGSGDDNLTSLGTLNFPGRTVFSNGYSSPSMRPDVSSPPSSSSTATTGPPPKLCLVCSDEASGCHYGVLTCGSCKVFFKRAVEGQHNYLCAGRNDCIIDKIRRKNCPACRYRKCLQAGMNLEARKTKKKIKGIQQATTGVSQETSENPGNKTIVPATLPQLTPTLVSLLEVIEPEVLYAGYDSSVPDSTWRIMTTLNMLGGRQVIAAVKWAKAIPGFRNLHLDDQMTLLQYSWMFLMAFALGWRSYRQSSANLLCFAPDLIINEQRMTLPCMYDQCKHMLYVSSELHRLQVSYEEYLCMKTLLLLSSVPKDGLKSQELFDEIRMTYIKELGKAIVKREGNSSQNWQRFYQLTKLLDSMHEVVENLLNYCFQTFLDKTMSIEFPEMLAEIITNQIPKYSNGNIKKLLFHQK
Androgen receptor (Homo sapiens), sequence (P10275 whole entry, looked up): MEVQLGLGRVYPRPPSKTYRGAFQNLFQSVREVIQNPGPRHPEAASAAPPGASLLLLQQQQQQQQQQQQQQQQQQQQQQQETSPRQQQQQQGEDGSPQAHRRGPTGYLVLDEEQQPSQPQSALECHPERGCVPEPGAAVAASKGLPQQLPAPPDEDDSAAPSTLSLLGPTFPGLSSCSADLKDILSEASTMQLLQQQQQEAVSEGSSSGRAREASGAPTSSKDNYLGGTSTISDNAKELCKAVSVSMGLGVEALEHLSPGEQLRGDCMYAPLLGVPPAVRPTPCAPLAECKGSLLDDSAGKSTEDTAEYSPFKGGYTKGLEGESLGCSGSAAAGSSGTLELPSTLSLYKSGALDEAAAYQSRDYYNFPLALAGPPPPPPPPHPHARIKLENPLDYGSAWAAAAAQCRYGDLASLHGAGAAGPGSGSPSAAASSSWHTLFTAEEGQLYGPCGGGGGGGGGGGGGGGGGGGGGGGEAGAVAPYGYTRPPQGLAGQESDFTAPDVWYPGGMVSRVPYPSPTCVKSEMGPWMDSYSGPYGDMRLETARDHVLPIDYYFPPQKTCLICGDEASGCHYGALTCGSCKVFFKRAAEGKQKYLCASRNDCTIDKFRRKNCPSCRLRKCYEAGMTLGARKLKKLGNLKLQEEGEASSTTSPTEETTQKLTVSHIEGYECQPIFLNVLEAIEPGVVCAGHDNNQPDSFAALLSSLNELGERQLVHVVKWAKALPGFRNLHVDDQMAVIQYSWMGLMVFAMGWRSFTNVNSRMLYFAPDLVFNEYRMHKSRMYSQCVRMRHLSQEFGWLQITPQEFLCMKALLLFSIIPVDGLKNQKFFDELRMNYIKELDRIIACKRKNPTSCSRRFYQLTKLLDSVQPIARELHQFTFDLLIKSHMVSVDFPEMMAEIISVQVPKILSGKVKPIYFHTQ

CCCCCCCC/C=C\CCCCCCCC(=O)OCCCC
inactive: fluorescence, % of fluorescein [1] 0.0126% [at 18.6 µM] | fluorescence, % of fluorescent control [2] -0.0858% [at 18.6 µM] | activity change [3] -0.0648% [at 18.6 µM] | fluorescence, % of fluorescent control [4] 0.213% [at 18.6 µM] | fluorescence, % of Rose Bengal [5] 0.134% [at 18.6 µM] | fluorescence, % of fluorescent control [6] -0.0292% [at 18.6 µM] | fluorescence, % of fluorescein control [7] -0.0278% [at 18.6 µM] | fluorescence, % of fluorescent control [8] -0.0041% [at 18.6 µM] | Potency [9] | outcome [10] | outcome [11] | Potency [12] | Potency [13] | Potency [14] | Potency [15]

Cc1cccc(C)c1NC(=O)c1ccccc1C(=O)O
inactive: outcome [1] | outcome [2] | outcome [3] | outcome [4] | outcome [5] | outcome [6] | outcome [7] | outcome [8] | Potency [9] | outcome [10] | outcome [11] | Potency [12] | Potency [13] | Potency [14] | Potency [15] | Potency [16] | outcome [17] | outcome [18] | Potency [19] | Potency [20]

CN(C)C(=O)CNC(=O)Cc1ccccc1
inactive: outcome [1] | outcome [2] | outcome [3] | outcome [4] | outcome [5] | outcome [6] | outcome [7] | outcome [8] | Potency [9] | outcome [10] | outcome [11] | Potency [12] | Potency [13] | Potency [14] | Potency [15] | Potency [19]

O=S(=O)(O)CCN1CCN(CCO)CC1
inactive: outcome [1] | outcome [2] | outcome [3] | outcome [4] | outcome [5] | outcome [6] | outcome [7] | outcome [8] | Potency [9] | outcome [10] | outcome [11] | Potency [12] | Potency [13] | Potency [14] | Potency [15] | Potency [19]

N[C@@H](COP(=O)(O)O)C(=O)O
inactive: outcome [1] | outcome [2] | outcome [3] | outcome [4] | outcome [5] | outcome [6] | outcome [7] | outcome [8] | Potency [9] | outcome [10] | outcome [11] | Potency [12] | Potency [13] | Potency [14] | Potency [15]

CC(=O)Nc1ccc(S(=O)(=O)Cl)cc1
inactive: outcome [1] | outcome [2] | outcome [3] | outcome [4] | outcome [5] | outcome [6] | outcome [7] | outcome [8] | Potency [9] | outcome [10] | outcome [11] | Potency [12] | Potency [13] | Potency [14] | Potency [15] | Potency [19]

CN(C)c1ccc(C=O)cc1
inactive: outcome [1] | outcome [2] | outcome [3] | outcome [4] | outcome [5] | outcome [6] | outcome [7] | outcome [8] | Potency [9] | outcome [10] | outcome [11] | Potency [12] | Potency [13] | Potency [14] | Potency [15]

C[Si](C)(C)C
inactive: outcome [1] | outcome [2] | outcome [3] | outcome [4] | outcome [5] | outcome [6] | outcome [7] | outcome [8] | Potency [9] | outcome [10] | outcome [11] | Potency [12] | Potency [13] | Potency [14] | Potency [15] | Potency [19]
